Experimental data taken from PubChem BioAssay (Tox21).
Values joined by “and” are separate entries in the source; they are usually repeats but may differ in a detail not shown here. Equal entries are not always repeated. Values without a mark were called inactive. Records with an inconclusive call do not appear. Entries that show only a call come without a potency. Active and inactive are the calls of the source. Unless noted, calls come from the whole dose curve; as a rule, active = well fitted curve in the direction sought with a large enough effect in the repeat runs; inconclusive = weak or mixed curves; inactive = no such curve, though single readings can be large; an effect the other way counts as inactive or inconclusive.

Legend:
[1] = qHTS assay to identify small molecule antagonists of the glucocorticoid receptor (GR) signaling pathway - cell viability counter screen (AID 720693); note: nearly all actives have a fitted effect of over 55% in size
[2] = qHTS assay to identify small molecule antagonists of the androgen receptor (AR) signaling pathway - cell viability counter screen (AID 743033; note: nearly all actives have a fitted effect of over 45% in size)
[3] = qHTS assay to identify small molecule antagonists of the androgen receptor (AR) signaling pathway using the MDA cell line - cell viability counter screen (AID 743041; note: nearly all actives have a fitted effect of over 45% in size)
Outline: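 Cells were plated at 3,000 per well and left 5 h. Compounds in DMSO were then pinned in, followed by R1881. After 16 h at 37C, CellTiter-Fluor fluorescence gave viability.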

[4] = qHTS assay to identify small molecule antagonists of the thyroid receptor (TR) signaling pathway - cell viability counter screen (AID 743064); note: nearly all actives have a fitted effect of over 50% in size; note: potency is the fitted concentration of half-maximal effect
Outline: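 Rat GH3 pituitary tumor cells stably expressing two TR response elements driving luciferase were plated, rested 4 h, then dosed with library compounds and T3 (1 nM final). After 23.5 h at 37 °C, CellTiter-Fluor was added for 30 min and fluorescence recorded.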

[5] = qHTS assay to identify small molecule antagonists of the thyroid receptor (TR) signaling pathway (AID 743065); note: nearly all actives have a fitted effect of over 55% in size; note: potency is the fitted concentration of half-maximal effect; for activity, negative = inhibition: series mostly up to about 70 µM
Outline: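 Antagonism measured as loss of luciferase signal in GH3 cells stably carrying a TRE-luciferase reporter, co-treated with compound and T3 (1 nM final) for 23.5 h at 37 C. Viability was read in the same well by CellTiter-Fluor.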

[6] = tested on: thyroid hormone receptor (rat, GH3 cells); assay: qHTS assay to identify small molecule agonists of the thyroid receptor (TR) signaling pathway (AID 743066; calls by dose curve)
[7] = molecular target: Estrogen receptor (Homo sapiens) (UniProt P03372); assay: qHTS assay to identify small molecule antagonists of the estrogen receptor alpha (ER-alpha) signaling pathway (AID 743069; active = well fitted curve in the direction sought with a large enough effect in the signal ratio in the repeat runs, not every such curve was filed as active; the % refers to the signal ratio)
Sequence of Estrogen receptor (Homo sapiens) (P03372 whole entry, looked up): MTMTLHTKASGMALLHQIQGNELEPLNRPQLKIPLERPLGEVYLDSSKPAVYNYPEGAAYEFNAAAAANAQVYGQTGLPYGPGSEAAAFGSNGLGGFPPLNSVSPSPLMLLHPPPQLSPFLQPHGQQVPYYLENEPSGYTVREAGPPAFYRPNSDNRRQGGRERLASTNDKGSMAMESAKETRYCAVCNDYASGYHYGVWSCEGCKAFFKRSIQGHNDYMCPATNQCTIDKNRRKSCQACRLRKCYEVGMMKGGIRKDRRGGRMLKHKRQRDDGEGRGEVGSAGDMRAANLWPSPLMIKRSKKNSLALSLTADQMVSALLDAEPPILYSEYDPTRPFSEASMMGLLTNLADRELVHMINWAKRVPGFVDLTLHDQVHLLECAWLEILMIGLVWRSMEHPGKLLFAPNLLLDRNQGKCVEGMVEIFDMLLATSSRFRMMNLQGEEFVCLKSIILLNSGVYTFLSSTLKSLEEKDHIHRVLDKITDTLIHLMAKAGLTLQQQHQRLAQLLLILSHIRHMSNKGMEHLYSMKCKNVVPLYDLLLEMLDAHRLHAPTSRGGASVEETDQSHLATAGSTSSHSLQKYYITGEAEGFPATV
Outline: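 ER-alpha-UAS-bla GripTite HEK293 line; 2% charcoal-stripped FBS overnight; plated, 4 hr 37C/5% CO2; cpd in DMSO + 17beta-estradiol, 18 hr 37C; LiveBLAzer B/G FRET substrate 2 hr RT; fluorescence intensity.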

[8] = qHTS assay to identify small molecule antagonists of the estrogen receptor alpha (ER-alpha) signaling pathway - cell viability counter screen (AID 743074; calls by dose curve;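 note: HEK293 cells carrying ER-alpha-UAS-bla reporter stimulated with 17beta-estradiol; nearly all actives have a fitted effect of over 45% in size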)
[9] = molecular target: Estrogen receptor (Homo sapiens) (UniProt P03372); assay: qHTS assay to identify small molecule agonists of the estrogen receptor alpha (ER-alpha) signaling pathway (AID 743075; calls by dose curve;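 note: HEK293 GripTite cells with ER-alpha and UAS-driven beta-lactamase reporter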)
[10] = molecular target: Estrogen receptor (Homo sapiens) (UniProt P03372); assay: qHTS assay to identify small molecule agonists of the estrogen receptor alpha (ER-alpha) signaling pathway using the BG1 cell line (AID 743079); note: nearly all actives have a fitted effect of over 20% in size; note: potency is the fitted concentration of half-maximal effect
[11] = qHTS assay to identify small molecule antagonists of the estrogen receptor alpha (ER-alpha) signaling pathway using the BG1 cell line (AID 743080; calls by dose curve; note: series mostly up to about 70 µM; nearly all actives have a fitted effect of over 25% in size)
Outline: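 Antagonist mode: compounds in DMSO were pinned onto BG1-Luc-4E2 cells alongside 17beta-estradiol agonist, incubated 21.5 h, and ERE-driven luciferase measured with ONE-Glo. Cytotoxicity was multiplexed using CellTiter-Fluor fluorescence.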

Aromatase (Homo sapiens) = Aromatase (Homo sapiens) (UniProt P11511); assay: qHTS assay to identify aromatase inhibitors (AID 743083); note: series mostly up to about 70 µM; nearly all actives have a fitted effect of over 55% in size
Sequence of Aromatase (Homo sapiens) (P11511 whole entry, looked up): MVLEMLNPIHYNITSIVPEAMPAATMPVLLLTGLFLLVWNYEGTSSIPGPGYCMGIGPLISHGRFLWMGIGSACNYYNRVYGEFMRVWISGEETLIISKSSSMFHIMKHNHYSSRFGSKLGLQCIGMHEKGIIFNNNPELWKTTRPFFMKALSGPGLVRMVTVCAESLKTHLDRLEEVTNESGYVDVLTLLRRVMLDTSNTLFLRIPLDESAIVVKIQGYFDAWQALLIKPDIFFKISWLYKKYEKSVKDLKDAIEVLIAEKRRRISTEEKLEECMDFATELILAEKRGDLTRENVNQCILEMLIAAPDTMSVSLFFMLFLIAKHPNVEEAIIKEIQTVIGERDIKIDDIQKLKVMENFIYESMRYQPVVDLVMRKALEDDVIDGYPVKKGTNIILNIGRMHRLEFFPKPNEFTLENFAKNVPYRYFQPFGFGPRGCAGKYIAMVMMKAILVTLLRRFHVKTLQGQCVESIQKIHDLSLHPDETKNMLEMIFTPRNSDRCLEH

[12] = qHTS assay for identifying genotoxic compounds that show differential cytotoxicity against isogenic chicken DT40 cell lines with known DNA damage response pathways - wild type cell line (AID 743012); note: nearly all actives have a fitted effect of over 60% in size; note: potency is the fitted concentration of half-maximal effect
Outline: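 Wild type DT40, 300 cells/well, ~0.5 h settle at 37 C/5% CO2; compounds in DMSO added by pintool; 40 h at 37 C/5% CO2; CellTiter-Glo, 30 min RT; luminescence.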

[13] = qHTS assay for identifying genotoxic compounds that show differential cytotoxicity against isogenic chicken DT40 cell lines with known DNA damage response pathways - Rad54/Ku70 mutant cell line (AID 743015); note: nearly all actives have a fitted effect of over 60% in size; note: potency is the fitted concentration of half-maximal effect
[14] = qHTS assay to identify small molecule antagonists of the estrogen receptor alpha (ER-alpha) signaling pathway using the BG1 cell line - cell viability counter screen (AID 743081);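 note: compound given together with 17beta-estradiol as the ER stimulus; series mostly up to about 70 µM; nearly all actives have a fitted effect of over 45% in size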
[15] = qHTS assay for identifying genotoxic compounds that show differential cytotoxicity against isogenic chicken DT40 cell lines with known DNA damage response pathways - Rev3 mutant cell line (AID 743014); note: nearly all actives have a fitted effect of over 55% in size; note: potency is the fitted concentration of half-maximal effect
[16] = molecular target: Androgen receptor (Homo sapiens) (UniProt P10275); assay: qHTS assay to identify small molecule agonists of the androgen receptor (AR) signaling pathway using the MDA cell line (AID 743040; note: nearly all actives have a fitted effect of over 20% in size)
Sequence of Androgen receptor (Homo sapiens) (P10275 whole entry, looked up): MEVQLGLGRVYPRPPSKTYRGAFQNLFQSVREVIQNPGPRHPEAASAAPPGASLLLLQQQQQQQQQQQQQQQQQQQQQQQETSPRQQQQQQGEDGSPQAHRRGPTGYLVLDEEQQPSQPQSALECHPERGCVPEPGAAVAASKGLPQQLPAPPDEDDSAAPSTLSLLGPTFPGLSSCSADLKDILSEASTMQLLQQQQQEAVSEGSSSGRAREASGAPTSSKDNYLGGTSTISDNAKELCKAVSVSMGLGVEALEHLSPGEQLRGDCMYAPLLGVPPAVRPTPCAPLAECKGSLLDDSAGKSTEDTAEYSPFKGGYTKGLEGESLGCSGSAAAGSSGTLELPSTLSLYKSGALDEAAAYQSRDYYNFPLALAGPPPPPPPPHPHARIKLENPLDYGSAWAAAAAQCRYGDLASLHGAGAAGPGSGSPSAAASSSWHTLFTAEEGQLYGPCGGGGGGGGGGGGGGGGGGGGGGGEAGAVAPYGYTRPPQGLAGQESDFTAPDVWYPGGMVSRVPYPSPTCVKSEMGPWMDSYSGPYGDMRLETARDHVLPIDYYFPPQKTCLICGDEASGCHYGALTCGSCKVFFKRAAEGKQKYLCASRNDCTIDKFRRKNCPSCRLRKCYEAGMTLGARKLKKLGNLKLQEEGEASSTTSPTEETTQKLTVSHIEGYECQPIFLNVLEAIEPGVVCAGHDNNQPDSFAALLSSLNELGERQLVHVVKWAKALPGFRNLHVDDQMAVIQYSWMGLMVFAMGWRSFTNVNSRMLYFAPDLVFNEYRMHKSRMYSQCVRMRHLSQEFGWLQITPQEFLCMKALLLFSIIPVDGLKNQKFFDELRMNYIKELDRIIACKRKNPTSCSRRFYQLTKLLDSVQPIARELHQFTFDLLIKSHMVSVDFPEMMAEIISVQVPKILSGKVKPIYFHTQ
Outline: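 Cells plated, 5 h at 37C/0% CO2; compound or DMSO pinned; 16 h at 37C; ONE-Glo added; luminescence measured after 30 min at room temperature. Reporter line: MDA-kb2 with MMTV-luciferase responsive to AR and GR.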

[17] = molecular target: Androgen receptor (Homo sapiens) (UniProt P10275); assay: qHTS assay to identify small molecule antagonists of the androgen receptor (AR) signaling pathway using the MDA cell line (AID 743042; note: nearly all actives have a fitted effect of over 55% in size)
Outline: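 Antagonist mode: compounds plus R1881 agonist added to MDA-kb2 AR-luc cells, incubated 16 h at 37C. Luciferase reporter luminescence quantified, with multiplexed CellTiter-Fluor readout for cell viability.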

[18] = molecular target: Androgen receptor (Homo sapiens) (UniProt P10275); assay: qHTS assay to identify small molecule antagonists of the androgen receptor (AR) signaling pathway (AID 743035; active = well fitted inhibition curve with a large enough effect in the signal ratio in the repeat runs, not every such curve was filed as active; the % refers to the signal ratio)
Outline: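 Fluorescence from a beta-lactamase FRET substrate (LiveBLAzer B/G, 2 h, room temperature) measured inhibition of R1881-stimulated signaling in GeneBLAzer AR-UAS-bla HEK293 cells exposed to compound for 16 h at 37C.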

[19] = molecular target: Androgen receptor (Homo sapiens) (UniProt P10275); assay: qHTS assay to identify small molecule agonists of the androgen receptor (AR) signaling pathway (AID 743036; active = well fitted activation curve with a large enough effect in the signal ratio in the repeat runs, with a control signal flat, not every such curve was filed as active; the % refers to the signal ratio)
Outline: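 Quantitative HTS of the Tox21 10K library in HEK293 cells bearing a stably integrated UAS-controlled beta-lactamase reporter. Compound exposure lasted 16 h at 37C. Reporter activity was detected by FRET substrate fluorescence after 2 h at room temperature.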

CN1CCC(=C2c3ccccc3CC(=O)c3sccc32)CC1
outcome [1]: inactive | Potency [2]: inactive | Potency [3]: inactive | Potency [4]: 15 µM (active) | Potency [5]: 23.7 µM (active) | outcome [6]: inactive | outcome [7]: inactive | outcome [8]: inactive | Potency [9]: inactive | Potency [10]: inactive | outcome [11]: inactive | Potency (Aromatase (Homo sapiens)): inactive

COc1nc(N)nc2c1ncn2[C@@H]1O[C@H](CO)[C@@H](O)[C@@H]1O
outcome [1]: inactive | Potency [12]: inactive | Potency [13]: inactive | Potency [2]: inactive | Potency [3]: inactive | outcome [6]: inactive | outcome [8]: inactive | Potency [14]: inactive | Potency (Aromatase (Homo sapiens)): inactive

CCO/C([O-])=N/c1c[n+](N2CCOCC2)no1
outcome [1]: inactive | Potency [12]: inactive | Potency [13]: inactive | Potency [2]: inactive | Potency [3]: inactive | Potency [4]: inactive | Potency [5]: inactive | outcome [6]: inactive | outcome [7]: inactive | outcome [8]: inactive | Potency [9]: inactive | Potency [10]: inactive | outcome [11]: inactive | Potency [14]: inactive | Potency (Aromatase (Homo sapiens)): inactive

CCCCCCCCCCCCN(CCCCCCCCCCCC)CCCCCCCCCCCC
outcome [1]: inactive | Potency [13]: inactive | Potency [2]: inactive | Potency [3]: inactive | Potency [4]: inactive | Potency [5]: inactive | outcome [6]: inactive | outcome [8]: inactive | Potency [14]: inactive | Potency (Aromatase (Homo sapiens)): inactive

C=C(C)CS(=O)(=O)O
outcome [1]: inactive | Potency [15]: inactive | Potency [13]: inactive | Potency [2]: inactive | Potency [16]: inactive | Potency [3]: inactive | Potency [17]: inactive | Potency [4]: inactive | Potency [5]: inactive | outcome [6]: inactive | outcome [7]: inactive | outcome [8]: inactive | Potency [9]: inactive | Potency [10]: inactive | outcome [11]: inactive | Potency [14]: inactive | Potency (Aromatase (Homo sapiens)): inactive

CCCCCCOC(=O)CCCCC(=O)OCCCCCC
outcome [1]: inactive | Potency [12]: inactive | Potency [13]: inactive | Potency [2]: inactive | Potency [3]: inactive | Potency [5]: inactive | outcome [6]: inactive | outcome [7]: inactive | outcome [8]: inactive | Potency [9]: inactive | Potency [10]: inactive | outcome [11]: inactive | Potency [14]: inactive | Potency (Aromatase (Homo sapiens)): inactive

CCOC(=O)C(=O)OCC
outcome [1]: inactive | Potency [12]: inactive | Potency [13]: inactive | Potency [2]: inactive | Potency [3]: inactive | Potency [4]: inactive | Potency [5]: inactive | outcome [6]: inactive | outcome [7]: inactive | outcome [8]: inactive | Potency [9]: inactive | Potency [10]: inactive | outcome [11]: inactive | Potency [14]: inactive | Potency (Aromatase (Homo sapiens)): inactive

Cc1c(NC(C)C)c(=O)n(-c2ccccc2)n1C
outcome [1]: inactive | Potency [12]: inactive | Potency [13]: inactive | Potency [2]: inactive | Potency [3]: inactive | Potency [4]: inactive | Potency [5]: inactive | outcome [6]: inactive | outcome [7]: inactive | Potency [9]: inactive | Potency [10]: inactive | Potency [14]: inactive | Potency (Aromatase (Homo sapiens)): inactive

CS(=O)(=O)O
Potency [12]: inactive | Potency [15]: inactive | Potency [13]: inactive | Potency [2]: inactive | outcome [18]: inactive | outcome [19]: inactive | Potency [16]: inactive | Potency [3]: inactive | Potency [4]: inactive | Potency [5]: inactive | outcome [6]: inactive | outcome [7]: inactive | outcome [8]: inactive | Potency [9]: inactive | Potency [10]: inactive | Potency [14]: inactive | Potency (Aromatase (Homo sapiens)): inactive

O=C1NC(=O)[C@@]2(CCOc3ccc(F)cc32)N1
outcome [1]: inactive | Potency [12]: inactive | Potency [13]: inactive | Potency [2]: inactive | Potency [3]: inactive | outcome [7]: inactive | outcome [8]: inactive | Potency [9]: inactive | Potency [10]: inactive | outcome [11]: inactive | Potency [14]: inactive | Potency (Aromatase (Homo sapiens)): inactive

O=c1cc(-c2ccccc2)oc2ccccc12
Potency [12]: 21.7 µM (active) | Potency [15]: 48.6 µM (active) and 43.1 µM (active) | Potency [13]: 56.9 µM (active) | Potency [2]: inactive | Potency [16]: inactive | Potency [3]: inactive | Potency [17]: inactive | Potency [4]: inactive | Potency [5]: inactive | outcome [6]: inactive | outcome [7]: inactive | outcome [8]: inactive | Potency [10]: 2.43 µM (active) and 3.95 µM (active) | Potency [14]: inactive

CCCCCCCCCCCCCC=O
viability change, negative = cytotoxic [1]: -0.799% [at 7.04 µM] | activity change, negative = cytotoxicity [13]: -24.1% [at 8.55 µM] | activity change, negative = cytotoxicity [2]: 5.83% [at 7.04 µM] | viability change, negative = cytotoxic [3]: -4.68% [at 8.47 µM] | activity change, negative = cytotoxic [4]: -8.15% [at 8.44 µM] | activity, negative = inhibition [5]: -3.68% [at 8.44 µM] | activation [6]: 0.523% [at 8.08 µM] | activity, negative = inhibition [7]: -10.5% [at 6.71 µM] | activity, negative = cytotoxicity [8]: -17.6% [at 6.72 µM] | activation [9]: 2.95% [at 6.71 µM] | Potency [10]: 2.69 µM (active) | activity change, negative = cytotoxicity [14]: -2.15% [at 8.47 µM] | activity, negative = inhibition (Aromatase (Homo sapiens)): -2.09% [at 8.47 µM]

O=C(CCCN1CCN(c2ccccn2)CC1)c1ccc(F)cc1
outcome [1]: inactive | Potency [2]: inactive | Potency [3]: inactive | Potency [4]: inactive | Potency [5]: inactive | outcome [6]: inactive | outcome [8]: inactive | Potency [14]: inactive | Potency (Aromatase (Homo sapiens)): inactive

CCOc1ccc(C(=O)OCCN(CC)CC)cc1
outcome [1]: inactive | Potency [15]: 21.1 µM (active) | Potency [13]: 26.6 µM (active) | Potency [2]: inactive | outcome [18]: inactive | outcome [19]: inactive | Potency [16]: inactive | Potency [3]: inactive | Potency [17]: inactive | Potency [4]: inactive | Potency [5]: inactive | outcome [6]: inactive | outcome [8]: inactive | Potency [14]: inactive | Potency (Aromatase (Homo sapiens)): inactive

CCCC(=O)O[C@]1(C(=O)CO)CC[C@H]2[C@@H]3CCC4=CC(=O)CC[C@]4(C)[C@H]3[C@@H](O)C[C@@]21C
Potency [12]: inactive | Potency [15]: inactive | Potency [13]: inactive | Potency [3]: inactive | Potency [4]: inactive | Potency [5]: inactive | outcome [6]: inactive | outcome [8]: inactive | Potency [14]: inactive | Potency (Aromatase (Homo sapiens)): inactive

Cc1[nH]c(=O)c(C#N)cc1-c1ccc2nccn2c1
outcome [1]: inactive | Potency [12]: inactive | Potency [13]: inactive | Potency [2]: inactive | Potency [4]: inactive | Potency [5]: inactive | outcome [6]: inactive | outcome [8]: inactive | Potency [14]: inactive

O=c1[nH]c(=O)n([C@H]2C[C@H](O)[C@@H](CO)O2)cc1I
outcome [1]: inactive | Potency [15]: 1.8 µM (active) | Potency [13]: 2.02 µM (active) | Potency [3]: inactive | Potency [4]: inactive | Potency [5]: inactive | outcome [6]: inactive | outcome [8]: inactive | Potency [14]: inactive | Potency (Aromatase (Homo sapiens)): inactive

CCC(=O)OC(C)c1ccccc1 (stereo not drawn)
outcome [1]: inactive | Potency [15]: inactive | Potency [13]: inactive | Potency [2]: inactive | Potency [3]: inactive | Potency [4]: inactive | Potency [5]: inactive | outcome [6]: inactive | outcome [7]: inactive | outcome [8]: inactive | Potency [9]: inactive | Potency [10]: inactive | Potency [14]: inactive | Potency (Aromatase (Homo sapiens)): inactive

CC(=O)CC(C)(C)C1CCCCC1
outcome [1]: inactive | Potency [12]: inactive | Potency [13]: inactive | Potency [2]: inactive | Potency [3]: inactive | Potency [4]: inactive | Potency [5]: inactive | outcome [6]: inactive | outcome [7]: inactive | outcome [8]: inactive | Potency [9]: inactive | Potency [10]: inactive | outcome [11]: inactive | Potency [14]: inactive | Potency (Aromatase (Homo sapiens)): inactive
